Compound activity as filed in PubChem.
TDP1 cell CPT: qHTS for Inhibitors of human tyrosyl-DNA phosphodiesterase 1 (TDP1): qHTS in cells in presence of CPT; chicken DT40 Tdp1-/-;hTDP1 cells + 20 nM CPT, ATP luminescence, 48 h; Potency, µM (doses to about 46.2 µM), for inactives: at the highest dose activity change, negative = growth inhibition, most hits filed as inhibitors; actives 12% (n = 420,000); note: nearly all actives have a fitted effect of over 55% in size
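Chicken DT40 Tdp1-/- cells stably complemented with human TDP1 were seeded at 400 cells/well in medium containing 20 nM camptothecin, exposed to pin-transferred compounds, and grown at 37 °C for at least 48 hr. Viability was read as ATP luminescence.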
DT40 TDP1 no CPT: qHTS for Inhibitors of human tyrosyl-DNA phosphodiesterase 1 (TDP1): qHTS in cells in absence of CPT. DT40 Tdp1-/- hTDP1 cells, no CPT, ATP luminescence, 48 h. Potency, µM (titrated, usually from 46.2 µM), for inactives: top-dose activity change, negative = growth inhibition, usual class: inhibitors. AID 686978, 2013. actives 15% (n = 420,000); note: nearly all actives have a fitted effect of over 55% in size
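Chicken DT40 Tdp1-/- cells complemented with human TDP1, screened without camptothecin (DMSO vehicle only), 400 cells/well. Compounds pin-transferred, cells incubated at 37 °C for at least 48 hr. Growth read as ATP-dependent luminescence (CellTiter-Glo, 30 min at RT).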
VP16 counter: VP16 counterscreen qHTS for inhibitors of ROR gamma transcriptional activity | Drosophila S2 Gal4-VP16 UAS-luciferase, luminescence, 20 h | actives 3.5% (n = 310,000) | Potency, µM (highest dose often 53.6 µM), inactives show at the highest dose activity, negative = inhibition, most hits filed as inhibitors;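 note: Gal4-VP16 expression switched on by copper sulfate through the metallothionein promoter; nearly all actives have a fitted effect of over 50% in size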
TDP1 inh: qHTS Assay for Inhibitors of Tyrosyl-DNA Phosphodiesterase (TDP1); recombinant TDP1, AlphaScreen DNA substrate cleavage; Potency, µM (series often up to 130 µM), for inactives: at the top dose activity change, negative = inhibition, usual class: inhibitors; actives 0.28% (n = 350,000); AID 485290, 2010; note: nearly all actives have a fitted effect of over 40% in size
Target sequence (Q9NUW8 whole entry, looked up): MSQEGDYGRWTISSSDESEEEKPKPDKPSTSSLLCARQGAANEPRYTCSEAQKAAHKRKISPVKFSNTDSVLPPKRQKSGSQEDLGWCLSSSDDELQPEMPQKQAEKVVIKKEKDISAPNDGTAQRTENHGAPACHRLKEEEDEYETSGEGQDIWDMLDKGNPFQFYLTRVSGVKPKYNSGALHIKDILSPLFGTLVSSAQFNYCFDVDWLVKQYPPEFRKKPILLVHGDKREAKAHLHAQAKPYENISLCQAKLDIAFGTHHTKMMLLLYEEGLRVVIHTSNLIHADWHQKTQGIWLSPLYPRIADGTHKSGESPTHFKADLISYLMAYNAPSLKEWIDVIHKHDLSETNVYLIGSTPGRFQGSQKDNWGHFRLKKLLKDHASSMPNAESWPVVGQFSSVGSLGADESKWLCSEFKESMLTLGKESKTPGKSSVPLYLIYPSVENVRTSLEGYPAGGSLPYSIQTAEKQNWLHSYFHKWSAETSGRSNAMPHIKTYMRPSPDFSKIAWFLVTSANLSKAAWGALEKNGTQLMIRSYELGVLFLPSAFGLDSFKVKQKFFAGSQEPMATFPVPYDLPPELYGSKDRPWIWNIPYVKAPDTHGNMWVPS
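Here, a 5' biotin and 3' phosphotyrosine-FITC DNA oligonucleotide reports Tdp1 activity: intact substrate bridges AlphaScreen beads, while cleavage leaves a 3' phosphate and drops signal. All incubations at room temperature.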
RORg inh: qHTS for inhibitors of ROR gamma transcriptional activity. Nuclear receptor ROR-gamma (Mus musculus), P51450. Drosophila S2 Gal4-RORgamma UAS-luciferase reporter, 20 h. Potency, µM (doses to about 53.6 µM), without a hit: at the highest dose activity change, negative = inhibition, actives largely listed as inhibitors. actives 5.4% (n = 310,000). AID 2551, 2010; note: nearly all actives have a fitted effect of over 60% in size
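Using a luciferase readout, inhibitors were identified by reduced reporter activity in Drosophila cells coexpressing a copper-inducible Gal4–ROR gamma fusion and UAS-driven Photinus luciferase, incubated 20 hr after 700 uM copper sulfate.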
* marks the source's active call; other numbers are inactive results; ? = inconclusive; nt = no result given; [ ] = dose if it differs, or a comment. A selection: hits, their analogues and other compounds. The true share with any hit is near 19%. Calls come from the whole dose curve; as a rule, active = well fitted curve in the direction sought with a large enough effect; inconclusive = small, poorly fitted or top-dose-only effect, or another doubt; inactive = no such curve, though single readings can be large; an effect the other way counts as inactive or inconclusive. % is set by controls: 0 for no effect and ±100 for the full control effect; potency is the fitted concentration of half-maximal effect.

SMILES	TDP1 cell CPT	DT40 TDP1 no CPT	VP16 counter	TDP1 inh	RORg inh
Cc1cc(OCC(=O)N(C)C2CCCCC2)cc(C)c1Cl	?	21µM*	7%[10 µM]	3%	41%
N#C/C(=C/c1ccc(N2CCCCC2)cc1)c1cccc(F)c1	?	?	-50%	8%	-24%
CN1C(=O)C(O)(CC(=O)c2ccccn2)c2cc(Br)ccc21 (centres undefined)	5.8µM*	5.2µM*	0%	0%	-3%
O=C1NC(Cc2c[nH]c3ccccc23)C(=O)N1Cc1ccccc1 (centres undefined)	-12%	4%	-1%	6%	10%
CC(=O)Nc1ccc(CC(=O)NCCC(c2ccccc2)c2ccccc2)cc1	16µM*	18µM*	3%	12%	-6%
COC(=O)c1cnc(N2CCN(c3ccc(OC)cc3)CC2)c2ccccc12	?	?	nt	8%	nt
Cc1ccc2nc(/C(C#N)=C\c3cc(C)n(-c4cccc([N+](=O)[O-])c4)c3C)[nH]c2c1	8.2µM*	9.2µM*	2%	9%	19%
CCc1nnc(NC(=O)c2ccc(S(=O)(=O)N3CCCC(C)C3)cc2)o1 (centres undefined)	?	?	0.63µM*	6%	0.22µM*
Cc1csc(NC(=O)CCS(=O)(=O)c2ccc(Br)cc2)n1	?	23µM*	8%	-10%	-15%
COC(=O)C1(CCSC)NC(c2ccc(O)cc2)C2C(=O)N(c3ccc4c(c3)OCCO4)C(=O)C21 (centres undefined)	-20%	-6%	-3%	3%	10%[10 µM]
CC(=O)Nc1ccc(S(=O)(=O)/N=C2\C(=O)c3ccccc3C([O-])=C2n2cc[n+](-c3ccccn3)c2)cc1	3.7µM*	8.2µM*	3%	1%	-9%
O=C(CSc1nc2ccccc2c(=O)n1Cc1ccco1)NCc1ccccc1	-26%	-9%	nt	nt	nt
CCCS(=O)(=O)c1ncc(Cl)c(C(=O)Nc2c(C(=O)Nc3ccccc3)oc3ccccc23)n1	2.1µM*	2.6µM*	nt	5%	nt
CCn1cc(C(=O)C(F)(F)F)c2ccccc21	0%	-8%	-12%	-3%	5%
CC(=O)Nc1ccc(N(CC(O)Cn2c3ccccc3c3ccccc32)S(=O)(=O)c2ccc(C)cc2)cc1 (centres undefined)	?	?	?	-1%	?
Cc1cccc(-c2noc(CCC(=O)Nc3ccc(C(N)=O)cc3)n2)c1	-3%	-4%	-6%	nt	-7%
C=CCN1CN(CCc2ccccc2)CNC1=S	-3%	-7%	16µM*	3%	1.6µM*
COCCOC(=O)C1=C(C)NC(SCC(=O)NC(C)(C)C)=C(C#N)C1c1ccco1 (centres undefined)	26µM*	23µM*	4%	4%	2%
CCOc1ccccc1C(N)=O	-10%	1%	-1%	3%	12%
C[C@H](CO)N1C[C@H](C)[C@H](CN(C)C(=O)Nc2ccc(F)cc2)OCc2ccccc2-c2c(n(C)c3ccccc23)C1=O	15µM*	13µM*	nt	nt	nt
CCOc1ccc(C2=C/C(=C/c3cccnc3)C(=O)O2)cc1	?	?	19%	-3%	4%
COC(=O)c1c(N)c2ccccc2[nH]c1=O	-6%	-7%	-2%	6%	0%
O=C(Nc1nc(-c2ccc(F)c(F)c2)cs1)Nc1ccc(F)cc1F	1.6µM*	0.65µM*	-2%	nt	-2%
c1ccc2[nH]c(CN3CCN(c4ncnc5c4oc4ccccc45)CC3)nc2c1	23µM*	23µM*	1%	4%	33%
O=C(NCCN1CCOCC1)c1ccc2c(c1)N(Cc1ccc(F)cc1)C(=O)c1ccccc1S2(=O)=O	-10%	-19%	-5%	3%	0%
SMILES	TDP1 cell CPT	DT40 TDP1 no CPT	VP16 counter	TDP1 inh	RORg inh
COC(=O)c1ccccc1NC(=O)CN1CCC(NC(=O)c2ccc(C)cc2)CC1	?	26µM*	-12%	7%	-16%
O=C(Nc1cccnc1)c1cccc(NC(=O)c2ccco2)c1	-13%	?	8%	1%	35%
CCOC(=O)Cc1csc(NC(=O)CSc2ncnc3c2cnn3-c2ccc(OC)cc2)n1	?	15µM*	-11%	8%	17%
CCOc1cccc(N2CCN(CCNC(=O)Nc3ccc(C)cc3)CC2)c1C	?	?	9%	nt	-2%
CN(c1ccccc1)S(=O)(=O)c1cccc(NC(=O)COc2cccc([N+](=O)[O-])c2)c1	?	23µM*	nt	-2%[56.1 µM]	nt
CC(C)Sc1n[nH]c2nc3c(c(=O)n12)C1(CCCC1)Cc1ccccc1-3	nt	nt	-10%	3%	11µM*
O=C(Cc1n[nH]c(=O)c2ccccc12)NCc1ccccc1	?	-20%	-4%	0%	31%
Cc1cccc(Nc2cc(=O)n(C)c(=O)[nH]2)c1	-23%	-19%	nt	8%	nt
O=C(O)c1cc(Cl)ccc1NC(=O)C1CCCO1 (centres undefined)	-2%	-6%	6%	0%	-17%
CC(C)C(N)c1csc(Nc2ccccn2)n1 (centres undefined)	8%	-19%	nt	nt	nt
COc1ccc(C(C#N)CC(=O)c2ccc3c(c2)OCO3)cc1OC (centres undefined)	-19%	-24%	nt	nt	nt
Oc1c(N=Nc2ccccn2)ccc2ccccc12	1.5µM*	1.6µM*	-74%	16%	0.11µM*
Clc1ccc(-c2ccnc(-n3cccc3)n2)s1	-11%	10%	5%	3%	31%
O=C(Nc1ccc([N+](=O)[O-])cc1)c1cccc(S(=O)(=O)Nc2ccccn2)c1	-19%	?	-6%	1%	-6%
Clc1ccc2nc(-c3ccc(Br)s3)cn2c1	?	?	?	0%	?
CCOC(=O)C(NC(C)=O)(N1CCOCC1)C(F)(F)F (centres undefined)	nt	nt	-2%	0%	-20%
Cc1nn(-c2ccccn2)c2c1C(c1ccsc1)C1=C(CCCC1=O)N2 (centres undefined)	?	?	?	7%	?
O=C(c1cc(-c2ccc(Br)cc2)n[nH]1)N1CCN(C(=O)c2ccccc2Br)CC1	?	?	-9%	5%	21%
O=C(c1ccco1)N1CCC(c2nc3c(nnn3Cc3c(Cl)cccc3Cl)c(=O)[nH]2)CC1	-18%	?	-9%	1%	?
CS(=O)(=O)c1ncc(Cl)c(C(=O)Nc2ccc3ccccc3c2)n1	1µM*	0.65µM*	4.5µM*	-4%	2.8µM*
O=C(Nc1ccncc1)c1ccc(Cl)c(S(=O)(=O)N2CCc3ccccc32)c1	9.2µM*	7.3µM*	nt	-4%	nt
O=C(CSc1cccc[n+]1[O-])NCC1CCCCC1	2%	10%	-5%	0%	18%
